Data on one substance can be found in the supplement of paper PMC10105736.
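Further: HEK293T cells with Epo stimulation, STAT-responsive firefly luciferase reporter, fold induction versus unstimulated cells divided by the larger fold induction of two negative controls lacking either bait or prey.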

The test has as its system CG7945. As to the kind of experiment: MAPPIT interaction score (arbitrary units); higher = stronger binary interaction signal, active = hit call of the paper. As to conditions: MAPPIT configuration: N-C; pair source set: Lit-BM-16;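 active = MAPPIT score above the 99th percentile of random reference set scores in the same batch; inactive = at or below it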. On the procedure:
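MAPPIT in HEK293T cells: Drosophila bait and prey ORFs (from the FlyBi ORF collection) were co-transfected in quadruplicate, with two wells stimulated by erythropoietin. Interaction-dependent JAK-STAT activation was read out with a STAT-responsive firefly luciferase reporter. Positive calls use the 99th percentile of random reference set (RRS) scores within each batch […]. Batches Dvs01 and Dvs02 used the N-N configuration and Dvs04 the N-C configuration. Pairs come from FlyBi screens, CuraGen, DPiM, Finley Y2H, Lit-BM-16, Lit-BS-16 and RRS.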
In the case of DnaJ-1, the MAPPIT interaction score is 1.15 (inactive).
